The values below come from PubChem BioAssay (NCATS).

Results filed as inconclusive are left out. Active and inactive are the calls of the source. Calls come from the whole dose curve; as a rule, active = well fitted curve in the direction sought with a large enough effect; inconclusive = small, poorly fitted or top-dose-only effect, or another doubt; inactive = no such curve, though single readings can be large; an effect the other way counts as inactive or inconclusive.

In assay [1] the target is Chromobox protein homolog 1 (Homo sapiens) (UniProt P83916). Put plainly: qHTS Validation Assay for Inhibitors of HP1-beta Chromodomain Interactions with Methylated Histone Tails (AID 488953). Note: nearly all actives have a fitted effect of over 50% in size. Note: potency is the fitted concentration of half-maximal effect. An outline of the steps:
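AlphaScreen proximity signal from streptavidin donor and nickel chelate acceptor beads (final 10 ug/mL) after 30 min dark incubation. Compounds had 30 min at room temperature with preformed complex of 50 nM HP1-beta and 50 nM b-H3(1-18)K9me3 in PBS pH 7.4 with 0.01% Tween-20.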

Assay [2] has as its target Methanococcus maripaludis chaperonin (MmCpn) (UniProt Q6LX38). The assay is described as follows: High-Throughput Screening for Modulators of Cytosolic Chaperonin Activity: MmCpn Primary Screen (AID 488978).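 Note: 50 nM MmCpn enzyme hydrolysing 30 µM ATP at 37 °C.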 A digest of the protocol:
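MmCpn at 50 nM final was preincubated 5 min at RT with compound. ATP was then added at 30 uM final for 10 min at 37 C. ADP formed was detected by Transcreener HTRF (665/590 nm).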

For assay [3], the target named is Transient receptor potential cation channel subfamily V member 1 (Homo sapiens) (UniProt Q8NER1). Put plainly: HTS Assay for Compounds that Act as Enhancers of the Vanilloid Receptor 1 (AID 488979). A digest of the protocol:
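TRPV1-expressing cells loaded with Fluo-8 calcium dye; compounds added and calcium influx read kinetically for 3 min (agonist phase), then capsaicin at EC20 added and read 2 min more for enhancement. Fluorescence ex 480/em 520 nm.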

Assay [4] deals with D(1A) dopamine receptor (Homo sapiens) (UniProt P21728). The assay is described as follows: HTS Assay for Allosteric Agonists of the Human D1 Dopamine Receptor: Primary Screen for Agonists (AID 488981). Note: potency is the fitted concentration of half-maximal effect. A digest of the protocol: (§1)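 Tetracycline-induced HEK293 T-REx cells force-coupled to calcium signalling were incubated overnight at 30 C and dye-loaded at room temperature. Calcium flux over 180 s after compound addition flagged agonists; a further 180 s read after EC20 dopamine flagged potentiators.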

Assay [5] shares this target. Put plainly: HTS Assay for Allosteric Agonists of the Human D1 Dopamine Receptor: Primary Screen for Antagonists (AID 488983).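 Note: calcium flux response to an EC80 dopamine challenge measured with no-wash dye; nearly all actives have a fitted effect of over 65% in size.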 Note: potency is the fitted concentration of half-maximal effect. A digest of the protocol:
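Calcium-flux read-out in inducible HEK293 T-REx cells expressing D1, dye-loaded 30–90 min at room temperature. Kinetic reads: 180 s after compound (agonist phase), then 180 s after an EC80 dopamine challenge.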

A short description of assay [6]: Validation screen for small molecules that induce genotoxicity in human embryonic kidney (HEK293T) cells expressing luciferase-tagged ELG1 (AID 493106). Note: potency is the fitted concentration of half-maximal effect. An outline of the steps:
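ELG1-luciferase reporter readout (ONE-Glo, 30 min, room temperature) after 16 hr compound treatment at 37 °C of HEK293T cells at 2,000 per well. Rising luminescence flags genotoxic stress.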

Assay [7] addresses ATPase family AAA domain-containing protein 5 (Homo sapiens) (UniProt Q96QE3). The assay is described as follows: Validation screen for small molecules that inhibit ELG1-dependent DNA repair in human embryonic kidney (HEK293T) cells expressing luciferase-tagged ELG1 (AID 493107). Note: nearly all actives have a fitted effect of over 70% in size. Note: potency is the fitted concentration of half-maximal effect. An outline of the steps: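 Luciferase read-out, ONE-Glo, 30 min at room temperature, follows 16 h co-exposure at 37 C of compound and the DNA-damaging agent 5-fluorouridine. Cells: HEK293T with ELG1-luciferase fusion, 2,000 per well, DMSO as vehicle.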

Assay [8] concerns the target D(1A) dopamine receptor (Homo sapiens) (UniProt P21728). Put plainly: HTS Assay for Allosteric Agonists of the Human D1 Dopamine Receptor: Primary Screen for Potentiators (AID 488982). Note: potency is the fitted concentration of half-maximal effect. A digest of the protocol:
as §1

The target of assay [9] is ATP-dependent 6-phosphofructokinase (Trypanosoma brucei brucei) (UniProt O15648). Put plainly: qHTS Assay to Find Inhibitors of T. brucei phosphofructokinase: hit validation (AID 492961).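 Note: luminescence reports ADP formed as PFK phosphorylates fructose-6-phosphate with ATP; series mostly up to about 51 µM.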 A digest of the protocol: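 Percent activity derived from corrected luminescence, normalized between 0x and 1x enzyme controls, then fitted to concentration-response curves. Conditions: 1.25 nM PFK, 0.1 mM ATP, 0.5 mM F6P, 45 min RT.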

Assay [10] concerns the target Thyrotropin receptor (Homo sapiens) (UniProt P16473). The assay is described as follows: qHTS Assay for Antagonists of the Thyroid Stimulating Hormone Receptor (AID 488980). Note: series mostly up to about 58 µM. A digest of the protocol: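 TSHR-transfected HEK293 cells (2000/well) in HEPES-buffered HBSS with 70 uM RO 20-1724 were stimulated with 4 nM TSH (EC80, final) in the presence of compound. cAMP was measured by HTRF competition after lysis and 30 min at RT.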

Sequence of Methanococcus maripaludis chaperonin (MmCpn) (Q6LX38 1-543): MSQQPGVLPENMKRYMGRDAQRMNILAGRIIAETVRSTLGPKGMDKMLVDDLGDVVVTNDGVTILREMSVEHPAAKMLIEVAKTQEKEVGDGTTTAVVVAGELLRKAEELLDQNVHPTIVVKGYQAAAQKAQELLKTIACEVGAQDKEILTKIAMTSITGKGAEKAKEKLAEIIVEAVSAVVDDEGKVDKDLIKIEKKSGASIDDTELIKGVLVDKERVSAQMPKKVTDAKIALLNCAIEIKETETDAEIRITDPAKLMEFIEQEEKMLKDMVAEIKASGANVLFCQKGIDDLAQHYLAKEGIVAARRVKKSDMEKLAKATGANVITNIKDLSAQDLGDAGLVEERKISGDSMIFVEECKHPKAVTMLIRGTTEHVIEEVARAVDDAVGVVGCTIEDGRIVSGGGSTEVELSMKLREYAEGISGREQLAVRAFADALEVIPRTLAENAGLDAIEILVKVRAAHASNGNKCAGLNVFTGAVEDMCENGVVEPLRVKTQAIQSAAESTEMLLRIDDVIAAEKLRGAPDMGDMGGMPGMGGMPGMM
Sequence of Thyrotropin receptor (Homo sapiens) (P16473 whole entry, looked up): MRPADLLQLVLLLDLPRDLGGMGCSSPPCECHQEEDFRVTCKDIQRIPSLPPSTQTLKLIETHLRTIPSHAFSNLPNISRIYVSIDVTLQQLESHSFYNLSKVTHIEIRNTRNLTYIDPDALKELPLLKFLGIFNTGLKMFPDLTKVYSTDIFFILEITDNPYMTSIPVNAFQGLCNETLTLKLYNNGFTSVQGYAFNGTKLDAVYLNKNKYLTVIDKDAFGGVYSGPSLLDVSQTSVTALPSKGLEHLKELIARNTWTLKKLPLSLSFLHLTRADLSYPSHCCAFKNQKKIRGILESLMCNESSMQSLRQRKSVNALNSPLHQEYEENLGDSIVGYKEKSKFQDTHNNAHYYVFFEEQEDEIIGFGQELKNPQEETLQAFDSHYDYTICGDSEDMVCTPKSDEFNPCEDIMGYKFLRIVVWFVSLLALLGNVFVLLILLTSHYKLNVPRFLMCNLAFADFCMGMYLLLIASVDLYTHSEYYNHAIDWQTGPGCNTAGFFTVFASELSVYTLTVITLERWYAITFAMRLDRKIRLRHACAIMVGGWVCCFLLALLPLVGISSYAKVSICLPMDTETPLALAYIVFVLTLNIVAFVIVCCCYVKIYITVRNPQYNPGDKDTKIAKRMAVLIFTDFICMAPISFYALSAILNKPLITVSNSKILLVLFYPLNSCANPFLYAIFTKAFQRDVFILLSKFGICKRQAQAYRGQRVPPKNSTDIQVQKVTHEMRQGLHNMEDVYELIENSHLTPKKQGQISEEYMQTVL
Sequence of ATP-dependent 6-phosphofructokinase (Trypanosoma brucei brucei) (O15648 whole entry, looked up): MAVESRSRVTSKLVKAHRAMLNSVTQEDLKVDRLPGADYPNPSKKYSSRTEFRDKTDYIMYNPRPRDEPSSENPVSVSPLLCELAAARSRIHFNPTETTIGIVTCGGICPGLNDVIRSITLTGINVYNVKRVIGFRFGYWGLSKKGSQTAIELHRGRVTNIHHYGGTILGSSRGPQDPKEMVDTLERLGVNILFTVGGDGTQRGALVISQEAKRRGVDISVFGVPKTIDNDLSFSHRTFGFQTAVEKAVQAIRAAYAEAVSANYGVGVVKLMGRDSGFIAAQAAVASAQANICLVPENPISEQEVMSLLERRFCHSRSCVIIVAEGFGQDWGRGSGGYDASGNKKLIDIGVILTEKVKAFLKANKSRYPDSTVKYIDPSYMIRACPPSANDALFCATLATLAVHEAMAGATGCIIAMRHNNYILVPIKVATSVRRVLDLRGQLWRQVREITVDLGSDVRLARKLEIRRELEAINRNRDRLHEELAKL
Sequence of D(1A) dopamine receptor (Homo sapiens) (P21728 whole entry, looked up): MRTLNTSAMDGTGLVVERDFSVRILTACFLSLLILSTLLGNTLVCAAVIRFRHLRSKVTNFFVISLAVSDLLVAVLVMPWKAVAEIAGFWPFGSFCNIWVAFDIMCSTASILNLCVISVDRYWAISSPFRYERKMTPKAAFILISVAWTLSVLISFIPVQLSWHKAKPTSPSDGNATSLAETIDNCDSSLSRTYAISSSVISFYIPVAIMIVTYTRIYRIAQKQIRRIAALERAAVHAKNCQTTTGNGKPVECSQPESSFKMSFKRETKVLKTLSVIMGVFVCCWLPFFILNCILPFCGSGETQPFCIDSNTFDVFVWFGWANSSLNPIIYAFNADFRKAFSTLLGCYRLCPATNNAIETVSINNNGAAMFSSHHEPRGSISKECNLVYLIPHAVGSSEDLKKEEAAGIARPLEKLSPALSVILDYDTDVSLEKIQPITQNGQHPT
Sequence of Transient receptor potential cation channel subfamily V member 1 (Homo sapiens) (Q8NER1 whole entry, looked up): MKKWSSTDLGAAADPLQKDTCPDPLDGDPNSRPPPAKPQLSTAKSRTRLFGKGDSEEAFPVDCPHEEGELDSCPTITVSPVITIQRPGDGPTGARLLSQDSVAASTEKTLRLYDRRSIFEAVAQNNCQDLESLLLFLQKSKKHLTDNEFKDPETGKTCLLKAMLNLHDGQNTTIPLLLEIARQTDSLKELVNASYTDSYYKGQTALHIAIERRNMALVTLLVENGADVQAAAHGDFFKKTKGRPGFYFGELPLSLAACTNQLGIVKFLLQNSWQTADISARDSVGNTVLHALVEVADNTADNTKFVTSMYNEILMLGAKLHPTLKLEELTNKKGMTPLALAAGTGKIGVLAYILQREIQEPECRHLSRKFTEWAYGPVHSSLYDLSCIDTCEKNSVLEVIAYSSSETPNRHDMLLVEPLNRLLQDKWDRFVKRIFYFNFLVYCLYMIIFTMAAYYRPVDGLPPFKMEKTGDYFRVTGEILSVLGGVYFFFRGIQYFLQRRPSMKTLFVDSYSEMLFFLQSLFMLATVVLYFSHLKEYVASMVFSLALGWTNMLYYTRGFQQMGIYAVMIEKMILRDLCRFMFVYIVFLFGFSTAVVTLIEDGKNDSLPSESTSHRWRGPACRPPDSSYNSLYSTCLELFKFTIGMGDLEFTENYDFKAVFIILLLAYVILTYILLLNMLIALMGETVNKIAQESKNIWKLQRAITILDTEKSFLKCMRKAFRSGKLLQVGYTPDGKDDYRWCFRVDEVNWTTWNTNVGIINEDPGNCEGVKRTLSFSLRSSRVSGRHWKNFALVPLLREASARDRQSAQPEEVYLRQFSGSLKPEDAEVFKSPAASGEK
Sequence of ATPase family AAA domain-containing protein 5 (Homo sapiens) (Q96QE3 whole entry, looked up, the tested form may be a part): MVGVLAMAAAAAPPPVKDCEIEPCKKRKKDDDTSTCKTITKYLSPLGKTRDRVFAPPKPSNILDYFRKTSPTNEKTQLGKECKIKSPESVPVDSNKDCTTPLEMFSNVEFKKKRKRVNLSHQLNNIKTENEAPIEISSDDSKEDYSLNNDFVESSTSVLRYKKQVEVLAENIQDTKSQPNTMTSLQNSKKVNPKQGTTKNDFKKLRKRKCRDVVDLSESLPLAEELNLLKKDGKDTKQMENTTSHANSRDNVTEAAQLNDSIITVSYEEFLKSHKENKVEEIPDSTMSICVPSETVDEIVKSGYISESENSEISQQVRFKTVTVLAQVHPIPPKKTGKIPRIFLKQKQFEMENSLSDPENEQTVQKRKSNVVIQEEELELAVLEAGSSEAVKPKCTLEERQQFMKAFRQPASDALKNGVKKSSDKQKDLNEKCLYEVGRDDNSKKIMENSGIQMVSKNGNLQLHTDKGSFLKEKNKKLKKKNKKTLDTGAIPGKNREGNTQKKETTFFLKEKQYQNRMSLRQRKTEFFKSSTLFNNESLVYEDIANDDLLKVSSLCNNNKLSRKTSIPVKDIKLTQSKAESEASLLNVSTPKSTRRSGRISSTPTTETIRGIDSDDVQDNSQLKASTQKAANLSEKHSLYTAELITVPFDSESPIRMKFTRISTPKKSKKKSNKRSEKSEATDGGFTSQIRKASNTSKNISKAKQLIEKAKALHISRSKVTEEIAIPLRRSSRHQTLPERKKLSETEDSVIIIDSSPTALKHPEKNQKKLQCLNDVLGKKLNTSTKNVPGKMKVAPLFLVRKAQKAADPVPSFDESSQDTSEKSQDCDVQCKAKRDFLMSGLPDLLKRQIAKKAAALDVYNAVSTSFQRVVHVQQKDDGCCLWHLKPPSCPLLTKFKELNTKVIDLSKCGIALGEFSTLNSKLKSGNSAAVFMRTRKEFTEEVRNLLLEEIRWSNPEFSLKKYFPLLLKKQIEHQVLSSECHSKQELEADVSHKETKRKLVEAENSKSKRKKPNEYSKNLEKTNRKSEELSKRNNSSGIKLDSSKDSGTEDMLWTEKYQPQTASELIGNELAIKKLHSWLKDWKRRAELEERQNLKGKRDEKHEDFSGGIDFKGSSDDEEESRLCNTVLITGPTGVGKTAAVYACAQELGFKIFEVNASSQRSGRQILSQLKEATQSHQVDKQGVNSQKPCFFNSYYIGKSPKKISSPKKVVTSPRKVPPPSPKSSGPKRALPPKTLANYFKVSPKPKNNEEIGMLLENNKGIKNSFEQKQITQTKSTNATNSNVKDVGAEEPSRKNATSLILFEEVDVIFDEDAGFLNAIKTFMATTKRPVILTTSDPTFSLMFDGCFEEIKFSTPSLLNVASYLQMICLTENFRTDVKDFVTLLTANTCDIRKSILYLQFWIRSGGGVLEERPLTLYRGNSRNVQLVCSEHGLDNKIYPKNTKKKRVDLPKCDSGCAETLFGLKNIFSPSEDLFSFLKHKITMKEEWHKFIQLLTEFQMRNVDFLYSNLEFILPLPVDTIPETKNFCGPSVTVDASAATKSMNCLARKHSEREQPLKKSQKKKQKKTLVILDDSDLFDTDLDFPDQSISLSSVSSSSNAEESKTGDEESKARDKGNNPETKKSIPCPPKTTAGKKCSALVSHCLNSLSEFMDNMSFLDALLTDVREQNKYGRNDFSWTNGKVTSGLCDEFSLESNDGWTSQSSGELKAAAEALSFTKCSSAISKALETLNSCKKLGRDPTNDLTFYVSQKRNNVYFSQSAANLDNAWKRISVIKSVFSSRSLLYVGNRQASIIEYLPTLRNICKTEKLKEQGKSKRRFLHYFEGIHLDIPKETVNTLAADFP

Take `c1ccc2c(c1)CCCC2C1=NCCN1` (configuration not stated): the Potency entry in assay [1], in assay [4], in [5], in [6] and in assay [7] was “inactive” throughout. Moreover, the result in [2] and in assay [3] was inactive.

With `CC(C)(Oc1ccc(CCNC(=O)c2ccc(Cl)cc2)cc1)C(=O)O`, the Potency entry in assay [1], in assay [4], in assay [8], in assay [5], in [6] and in assay [7] was “inactive” in each case. The compound was called inactive in assay [2] and in [9].

As to `C[N+](C)(C)CCCCCCCCCC[N+](C)(C)C`, the Potency result in assay [1], in assay [4], in assay [8], in assay [6] and in [7] was “inactive” each time. In addition, the compound was called inactive in assay [2], in [3] and in assay [9].

As to `NC(=O)c1ncn([C@@H]2O[C@H](CO)[C@@H](O)[C@H]2O)c1O`, the Potency entry in assay [1], in assay [4], in [8], in [5], in assay [6] and in assay [7] was “inactive” throughout. The result in [2], in assay [3] and in assay [9] was inactive.

For `CCOC(=O)C1=C(C)NC(C)=C(C(=O)OC)C1c1cccc(Cl)c1Cl` (configuration not stated), the Potency result in [1], in [4], in assay [8] and in assay [6] was “inactive” each time. Further, the call in assay [2], in assay [3] and in assay [9] was inactive.

On to `CCCCCCCC/C=C\CCCCCCCC(=O)NCc1ccc(O)c(OC)c1`, for which the Potency entry in [1], in [4], in assay [5], in assay [6] and in assay [7] was “inactive” in each case. Moreover, the outcome in [2] and in assay [9] was inactive.

For `Cc1ccc(Cl)c(Nc2ccccc2C(=O)O)c1Cl`, the Potency result in assay [1], in assay [4], in assay [8], in assay [6] and in assay [7] was “inactive” in each case. For the same compound, the call in assay [2], in assay [3] and in assay [9] was inactive.

Take `CC(=O)OCC1=C(C(=O)O)N2C(=O)[C@@H](NC(=O)Cc3cccs3)[C@H]2SC1`: the Potency result in assay [1], in [4], in [8], in assay [5], in assay [6] and in [7] was “inactive” in each case. For the same compound, the outcome in assay [3], in assay [10] and in assay [9] was inactive.

As for `C[n+]1cc2c3c(ccc2c2ccc4cc5c(cc4c21)OCO5)OCO3`, the Potency entry in [1], in assay [4], in [8] and in assay [5] was “inactive” throughout. Further, the result in assay [2] was inactive.

Regarding `CN(C)CC/C=C1\c2ccccc2COc2ccccc21`, the Potency result in assay [1], in [4], in assay [8], in assay [6] and in assay [7] was “inactive” each time. Moreover, the compound was called inactive in [2].

With `CC(=O)[C@]1(O)Cc2c(O)c3c(c(O)c2[C@@H](O[C@H]2C[C@H](N)[C@H](O)[C@H](C)O2)C1)C(=O)c1ccccc1C3=O`, the Potency in [1] is 39.8 µM (active); in assay [4] it was 11.2 µM (active); in assay [8], 2.91 µM (active); in assay [6], 0.58 µM (active); in assay [7], 5.8 µM (active). The compound was called inactive in assay [2], in [10] and in [9].

Consider `CCN(CC)CCCN(c1ccccc1)C1Cc2ccccc2C1`, for which the Potency result in [1], in [4], in assay [8], in assay [6] and in assay [7] was “inactive” in each case. Moreover, the compound was called inactive in assay [2] and in assay [9].

Consider `CN=C(NC#N)NCCSCc1nc[nH]c1C`, for which the Potency result in assay [1], in assay [4], in assay [8], in assay [6] and in assay [7] was “inactive” throughout. For the same compound, the outcome in assay [2] and in [3] was inactive.

Take `CN(C)CCOC(=O)COc1ccc(Cl)cc1`: the Potency result in assay [1], in [4], in assay [8], in [6] and in assay [7] was “inactive” each time. For the same compound, the compound was classed as inactive in [2], in assay [3] and in [9].

Take `CCCCNC(=O)NS(=O)(=O)c1ccc(C)cc1`: the Potency entry in assay [1], in assay [4], in [8], in [5], in assay [6] and in assay [7] was “inactive” in each case. For the same compound, the call in assay [2] and in [3] was inactive.

Regarding `CN(C)CC[C@@H](c1ccc(Br)cc1)c1ccccn1`, the Potency result in assay [1], in assay [4], in [8], in [6] and in assay [7] was “inactive” in each case. The compound was classed as inactive in [2], in [3] and in assay [9].

`COC(=O)C1=C(C)NC(C)=C(C(=O)OC(C)(C)CN(C)CCC(c2ccccc2)c2ccccc2)C1c1cccc([N+](=O)[O-])c1` (configuration not stated): the Potency in assay [1] was 25.1 µM (active). Further, the outcome in assay [2] and in assay [9] was inactive. Moreover, the Potency entry in assay [4], in [8], in assay [5] and in assay [6] was “inactive” in each case.

On to `Cc1cccc(C)c1NC(=O)C(C)N` (configuration not stated), for which the Potency entry in [1], in assay [4], in assay [8], in assay [5], in assay [6] and in assay [7] was “inactive” in each case. The compound was called inactive in [2].

On to `COC(=O)[C@@H](N)Cc1ccc(O)c(O)c1`, for which the Potency result in [1], in [4], in assay [8], in assay [5], in [6] and in [7] was “inactive” in each case. Also, the compound was classed as inactive in assay [2], in assay [3] and in [9].

With `NC(N)=NC(=O)Cc1c(Cl)cccc1Cl`, the Potency entry in [1], in [4], in assay [8], in assay [6] and in assay [7] was “inactive” throughout. The result in assay [2] and in [3] was inactive.

As for `C[C@]12CC[C@@H]3c4ccc(O)cc4C[C@@H](CCCCCCCCCS(=O)CCCC(F)(F)C(F)(F)F)[C@H]3[C@@H]1CC[C@@H]2O` (some centres not stated), the Potency result in assay [1], in assay [4], in [8], in assay [5] and in assay [6] was “inactive” in each case.

Take `Cc1nc2ccccn2c(=O)c1CCN1CCC(C(=O)c2ccc(F)cc2)CC1`: the Potency result in [1], in assay [4], in [8] and in assay [6] was “inactive” in each case. Further, the outcome in [3] was inactive. The Potency in [5] is 4.47 µM (active).

For the compound `Cc1nnc(SCC2=C(C(=O)O)N3C(=O)[C@@H](NC(=O)Cn4cnnn4)[C@H]3SC2)s1`, the result in [2], in assay [3], in assay [10] and in assay [9] was inactive. The Potency result in assay [4], in assay [8], in [5], in [6] and in assay [7] was “inactive” in each case.

Regarding `Cc1nc2c([nH]1)c(=O)n(C)c(=O)n2Cc1ccco1`, the Potency entry in assay [1], in [4], in assay [8], in [5] and in [6] was “inactive” throughout. In addition, the outcome in assay [3] was inactive.

For the compound `O=C(CCCN1CCC(O)(c2cccc(C(F)(F)F)c2)CC1)c1ccc(F)cc1`, the Potency entry in assay [1], in [8] and in assay [6] was “inactive” throughout. Besides, the outcome in [3] and in assay [9] was inactive.

Take `CN1CCN(C2=Nc3ccccc3Oc3ccc(Cl)cc32)CC1`: the Potency result in assay [1], in assay [4], in [8], in assay [6] and in assay [7] was “inactive” in each case. For the same compound, the result in assay [3], in assay [10] and in assay [9] was inactive.

Turning to `CC(C)COCC(CN(Cc1ccccc1)c1ccccc1)N1CCCC1` (configuration not stated), the Potency result in assay [1], in assay [4], in assay [8], in assay [5] and in assay [6] was “inactive” throughout. Moreover, the result in assay [3] was inactive.

Regarding `Nc1c2c(nc3ccccc13)CCCC2O` (configuration not stated), the Potency entry in [1], in assay [4], in [8], in assay [5], in assay [6] and in assay [7] was “inactive” throughout. The outcome in assay [3] and in assay [10] was inactive.

In the case of `CCN(CC)CCOCCOC(=O)C1(c2ccccc2)CCCC1`, the Potency entry in [1], in [4], in [8], in assay [5], in assay [6] and in [7] was “inactive” throughout. The outcome in assay [3], in assay [10] and in [9] was inactive.
